Results: PubChem BioAssay (EPA / NIEHS)
Active and inactive are the calls of the source. The calls were made as follows: active = hit-call score of the fitted dose curve at least 0.9, where 1 is the maximum; inactive = score below 0.9.

Each compound was assayed on 3-Hydroxy-3-Methylglutaryl-CoA Synthase 2 (HMGCS2), HMGCS2 (gene 3158) (assay: LTEA_HepaRG_HMGCS2: Life Technologies and Expression Analysis (LTEA) Assay for 3-Hydroxy-3-Methylglutaryl-CoA Synthase 2 (HMGCS2) using HepaRG (AID 2283504)). Conditions: mRNA level, 48 h; actives raise or lower the signal.
In short: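 Readout is HMGCS2 transcript by qRT-PCR, housekeeping-normalised (ACTB/GAPDH/POLR2A) and fitted bidirectionally against 0.5% DMSO. Differentiated HepaRG cells received chemicals 48 h, duplicate wells, eight half-log concentrations topping at 100 uM.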
For `COCC(C)N(C(=O)CCl)c1c(C)csc1C` (stereo unspecified), the outcome was “inactive”.
`COC(=O)c1c(C(F)F)nc(C(F)(F)F)c(C2=NCCS2)c1CC(C)C` was tested, and the outcome was “inactive”.
With `Cn1c(-c2ccccc2)cc(-c2ccccc2)[n+]1C` the AC50 was 35 µM (active).
With `COC(=O)NS(=O)(=O)c1ccc(N)cc1` the outcome was “inactive”.
In the case of `CC(C)Nc1nc(Cl)nc(NC(C)C)n1`, the AC50 is reported as 23.6 µM (active).
In the case of `COC(=O)NC(=S)Nc1ccccc1NC(=S)NC(=O)OC`, the outcome is reported as “inactive”.
With `Clc1cccc(C(Cl)(Cl)Cl)n1` the outcome was “inactive”.
For `COP(=S)(OC)Oc1ccc([N+](=O)[O-])c(C)c1`, the outcome was “inactive”.
`CCOP(=S)(OCC)Oc1nc(Cl)n(C(C)C)n1` was tested, and the AC50 was 17.2 µM (active).
With `COc1cc(Cl)c(OC)cc1Cl` the outcome was “inactive”.
With `CCCCC(O)(Cn1cncn1)c1ccc(Cl)cc1Cl` (stereo unspecified) the AC50 was 77.9 µM (active).
With `CNC(=O)N(C)c1nnc(C(C)(C)C)s1` the outcome was “inactive”.
`O=C(Nc1ccccc1-c1ccc(Cl)cc1)c1cccnc1Cl` was tested, and the AC50 was 52.5 µM (active).
For `CCNC(=O)NC(=O)C(C#N)=NOC`, the AC50 was 50 µM (active).
For `CCN(CC)C(=O)C(C)Oc1cccc2ccccc12` (stereo unspecified), the AC50 was 76.9 µM (active).
For `CC1(C)CON(Cc2ccccc2Cl)C1=O`, the outcome was “inactive”.
In the case of `CCOc1nc(C(Cl)(Cl)Cl)ns1`, the outcome is reported as “inactive”.
For `CN=C=S`, the outcome was “inactive”.
With `C=C(C)CN(CC)c1c([N+](=O)[O-])cc(C(F)(F)F)cc1[N+](=O)[O-]` the outcome was “inactive”.
`Nc1c(Cl)c(Cl)nc(C(=O)O)c1Cl` was tested, and the outcome was “inactive”.
For `CC1(C)C(C=C(Cl)Cl)C1C(=O)OC(C#N)c1cccc(Oc2ccccc2)c1` (stereo unspecified), the outcome was “inactive”.
For `Cc1cnc(C2=NC(C)(C(C)C)C(=O)N2)c(C(=O)O)c1` (stereo unspecified), the outcome was “inactive”.
For `CSC(=O)c1c(C(F)F)nc(C(F)(F)F)c(C(=O)SC)c1CC(C)C`, the AC50 was 85.8 µM (active).
`CCOc1cc(C(C)(C)C)ccc1C1COC(c2c(F)cccc2F)=N1` (stereo unspecified) was tested, and the AC50 was 46.9 µM (active).
`COC(=O)N(C(=O)N1CO[C@@]2(C(=O)OC)Cc3cc(Cl)ccc3C2=N1)c1ccc(OC(F)(F)F)cc1` was tested, and the AC50 was 40 µM (active).
In the case of `CC(C)N1C(=O)c2ccccc2NS1(=O)=O`, the outcome is reported as “inactive”.
`CCCC(=NOCC)C1=C(O)CC(CC(C)SCC)CC1=O` (stereo unspecified) was tested, and the outcome was “inactive”.
With `C=CCOC(=O)C(C)(C)OC(=O)c1cc(-n2c(=O)cc(C(F)(F)F)n(C)c2=O)ccc1Cl` the outcome was “inactive”.
In the case of `CC(C)Oc1cccc(NC(=O)c2ccccc2C(F)(F)F)c1`, the outcome is reported as “inactive”.
With `CC(C)NC(=O)N1CC(=O)N(c2cc(Cl)cc(Cl)c2)C1=O` the AC50 was 13.2 µM (active).
In the case of `CC(C)(C)C(=O)C(Oc1ccc(Cl)cc1)n1cncn1` (stereo unspecified), the outcome is reported as “inactive”.
With `CC1(C)CCC(=Cc2ccc(Cl)cc2)C1(O)Cn1cncn1` (stereo unspecified) the outcome was “inactive”.
In the case of `COCC(=O)N(c1c(C)cccc1C)C(C)C(=O)OC` (stereo unspecified), the outcome is reported as “inactive”.
`CCOc1nc(F)cc2nc(S(=O)(=O)Nc3c(Cl)cccc3Cl)nn12` was tested, and the outcome was “inactive”.
For `COP(=O)(OC)O/C(C)=C/C(=O)N(C)C`, the outcome was “inactive”.
`CC(C)N1C(=O)N(c2ccccc2)CSC1=NC(C)(C)C` was tested, and the AC50 was 75.5 µM (active).
